Screens from PubChem.
HT1080NT lethal = kills 2HG-producing HT-1080-NT fibrosarcoma cells. HT-1080-NT fibrosarcoma viability, CellTiter-Glo ATP luminescence, 48 h. Potency, µM (titrated, usually from 46.1 µM), for the others: at the highest dose activity, negative = less viability, most hits filed as cytotoxic. actives 1.6% (n = 360,000);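 note: NT is the 2HG producing partner of a matched IDH1 knockdown line; 0% = DMSO-treated cells and -100% = media-only wells without cells; nearly all actives have a fitted effect of over 55% in size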
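Toxicity toward the 2HG-producing NT line was scored as %Activity, normalised to DMSO and no-cell wells, from CellTiter-Glo luminescence after 48 hours' treatment.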
KB-V1 cytotox = kills drug-selected multidrug resistant KB-V1 cells. Potency, µM (titrated, usually from 46.1 µM), usual class: cytotoxic. actives 3.4% (n = 400,000). KB-V1 MDR cells viability, CellTiter-Glo, 72 h; note: nearly all actives have a fitted effect of over 60% in size
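Readout: CellTiter-Glo luminescence, 10 min after addition. Cells: KB-V1 MDR subline, 72 h at 37 degrees C with compound. Analysis: corrected, normalized data fitted to concentration-effect curves.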
DT40 TDP1 no CPT = qHTS for Inhibitors of human tyrosyl-DNA phosphodiesterase 1 (TDP1): qHTS in cells in absence of CPT | DT40 Tdp1-/- hTDP1 cells, no CPT, ATP luminescence, 48 h | Potency, µM (doses to about 46.2 µM), for inactives: at the top dose activity change, negative = growth inhibition, hits mostly inhibitors | actives 15% (n = 420,000) | AID 686978, 2013; note: nearly all actives have a fitted effect of over 55% in size
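DT40 Tdp1-/-;hTDP1 cells, no CPT (DMSO vehicle only), 400 cells/well; compounds pin-transferred; ≥48 hr, 37 °C; CellTiter-Glo 30 min RT dark, luminescence read.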
HT1080 IDH1KD tx = toxicity to HT-1080 IDH1 knockdown cells (counter line) | actives 2% (n = 360,000) | AID 686971 | HT-1080 IDH1 knockdown viability, ATP luminescence, 48 h | Potency, µM (top dose mostly 46.1 µM), for inactives: at the highest dose activity, negative = toxicity, most hits filed as cytotoxic;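 note: 0% = DMSO wells and -100% = cell-free medium wells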
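HT-1080-IDH1KD cells (IDH1 knocked down), 750/well in RPMI with 5% FBS, treated with compound 48 h at 37 degrees C. Viability by CellTiter-Glo luminescence, normalised to DMSO and no-cell wells; concentration-response curves classed.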
KB-3-1 cytotox = KB-3-1 parental cell cytotoxicity. Potency, µM (series often up to 46.1 µM), actives largely listed as cytotoxic. KB-3-1 viability, CellTiter-Glo ATP luminescence, 72 h. actives 1.4% (n = 400,000); note: nearly all actives have a fitted effect of over 60% in size
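Viability of parental KB-3-1 cells, measured by CellTiter-Glo luminescence, followed a 72 h incubation at 37 °C with pinned compounds in phenol-red-free DMEM containing 10% FBS.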
TDP1 cell CPT = growth inhibition of DT40 Tdp1-/-;hTDP1 cells with camptothecin (screen for TDP1 inhibitors); chicken DT40 Tdp1-/-;hTDP1 cells + 20 nM CPT, ATP luminescence, 48 h; Potency, µM (top dose mostly 46.2 µM), inactives show at the top dose activity change, negative = growth inhibition, actives largely listed as inhibitors; actives 12% (n = 420,000); note: nearly all actives have a fitted effect of over 55% in size
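Chicken DT40 Tdp1-/- cells complemented with human TDP1, 400 cells/well, exposed to compounds plus 20 nM camptothecin for at least 48 h at 37 C; viability read as ATP content by CellTiter-Glo luminescence.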
* = called active by the depositor; i = inactive; ? = inconclusive; . = not tested or not shown; ! = not confirmed by another sample; [ ] = another dose, or the depositor's remark. This is a sample that favours compounds with a hit; in the whole collection about 19% have one here. Calls come from the whole dose curve; as a rule, active = well fitted curve in the direction sought with a large enough effect; inconclusive = small, poorly fitted or top-dose-only effect, or another doubt; inactive = no such curve, though single readings can be large; an effect the other way counts as inactive or inconclusive. Unless noted, % is set by controls: 0 for no effect and ±100 for the full control effect; potency is the fitted concentration of half-maximal effect.

SMILES | HT1080NT lethal | KB-V1 cytotox | DT40 TDP1 no CPT | HT1080 IDH1KD tx | KB-3-1 cytotox | TDP1 cell CPT
CCOC(=O)c1ccc(-c2c(-c3cc(OC)c(OC)c(OC)c3)noc2C)cc1F | ? | 12µM* | 1µM* | 1.8µM* | 1.6µM*! | 1.6µM*
Nc1nc(-c2cccs2)c(NC(=O)c2ccccc2)s1 | -29% | i | 18µM* | ? | i | 16µM*
N=C1N(c2ccccc2)C(=S)C(=Nc2ccccc2)N1c1ccccc1 | 2% | i | 13µM* | ? | i | 18µM*
Cc1ccc(CNc2nc(CN3CCNC(=O)C3)nc3ccccc23)o1 | . | . | -22% | . | . | ?
CCCN1C(=O)/C(=C/c2ccc(N3CCOCC3)cc2)NC1=S | 11% | ? | 15µM* | 17% | i | ?
CC(=O)c1ccc(S(=O)(=O)Nc2ccc(C(=O)NCCCn3ccnc3)cc2)cc1 | 11% | i | 11% | -2% | i | 2%
Cc1ccc(CN2C(=O)N/C(=C\c3ccc(N4CCOCC4)cc3)C2=O)cc1 | 6% | i | ? | 2% | i | -28%
CCC(C)NC(=O)c1ccccc1NC(=O)COc1ccc(OC)cc1 (stereo not given) | -7% | ? | ? | -5% | ? | ?
CCOC(=O)c1ccccc1NC(=O)c1cn(-c2ccc(OC)cc2)c(=O)c2ccccc12 | ? | ? | ? | -30% | i | ?
COc1ccc(N2CCN(S(=O)(=O)c3ccc4c(c3)NC(=O)C(C)S4)CC2)cc1 (stereo not given) | -13% | i | ? | ? | ? | ?
CCOC(=O)C(C)Sc1ccc2nnc(-c3ccc(F)cc3)n2n1 (stereo not given) | 18% | 15µM*! | ? | 9% | ? | ?
OCc1cnc(SCc2cccc(F)c2)n1Cc1ccc(F)cc1 | . | i | ? | . | i | 21µM*
COC(=O)c1ccc(C(=O)N(Cc2ccccc2)c2ccccc2)cc1 | -9% | i | ? | -9% | i | ?
O=C(C1CCN(S(=O)(=O)N2CCOCC2)CC1)N1CCN(c2ccc(F)cc2)CC1 | -15% | i | 10µM* | -9% | i | 8.2µM*
CNC(=O)c1ccc(CSc2nc3ccncc3n2Cc2ccc(C)cc2)cc1 | . | i | ? | . | i | ?
CCOC(=O)c1c(C)[nH]c(C(=O)N2CCc3cc(OC)c(OC)cc3C2)c1C | -9% | ? | 16µM* | ? | i | 10µM*
CC(C)NC(=O)CS(=O)(=O)c1ccccc1 | 0% | i | -12% | 15% | i | -2%
COc1cc2c(C#CCCCO)c(-c3ccsc3)oc(=O)c2cc1OC | -1% | i | 9.2µM* | 0% | i | 23µM*
Cc1cccc(NC2=C/C(=N/S(=O)(=O)c3cccs3)c3ccccc3C2=O)c1 | 4.6µM* | ? | 3.3µM* | 3.3µM* | ? | 3.7µM*
CCOc1cccc(/C=N/Nc2ccc(S(=O)(=O)N(CC)CC)cn2)c1O | ? | ? | 0.58µM* | 2.6µM* | i | 0.16µM*
CC12c3ccccc3C(c3ccccc31)C1C(=O)N(c3ccncc3)C(=O)C12 (stereo not given) | -17% | i | 16µM* | -23% | i | 16µM*
Cn1c(=O)[nH]c(=O)c2c1nc(N1CCN(c3ccccc3)CC1)n2CCSc1ncccn1 | 0% | i | 10µM* | 0% | i | ?
COc1cc2c(cc1OC)n(CC(=O)Nc1ccc(C)cc1C)c(=O)n1nc(-c3ccccc3)nc21 | . | i | 6% | . | i | 8%
Cc1cccc(C2c3[nH]c4ccccc4c3CCN2C(=O)c2ocnc2C)n1 (stereo not given) | -24% | i | ? | -15% | i | 5%
Cc1cccc(NC(=O)CCN2CCN(C/C=C/c3ccccc3)CC2)c1 | -8% | i | 21µM* | -29% | i | ?
